Source: PubChem BioAssay (NCI)
The panel holds about 83,000 compounds, 20% with a hit somewhere; the sample as a whole holds those more often.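 Cells were grown in 96-well plates and exposed to the test compound at a single concentration for 48 hours; results are reported as percent growth, with values below 10 considered active.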 A number with no mark means an inactive call. Active and inactive are the calls of the source.

Tests used:
Experiment in all cases: NCI-60 one-dose screen, 48 h (100 = growth as untreated, 0 = no growth, -100 = all killed)
Conditions in all cases: 10 µM
NCI-H23 lung = tested on: NCI-H23 lung
NCI-H226 lung = tested on: NCI-H226 lung
NCI-H460 lung = tested on: NCI-H460 lung
HOP-92 NSCLC = tested on: HOP-92 NSCLC
NCI-H522 lung = tested on: NCI-H522 lung
A549/ATCC NSCLC = tested on: A549/ATCC NSCLC
786-0 renal = tested on: 786-0 renal
COLO 205 colon = tested on: COLO 205 colon
DU-145 prostate = tested on: DU-145 prostate
K-562 leukemia = tested on: K-562 leukemia
MALME-3M melanoma = tested on: MALME-3M melanoma
MDA-MB-231 breast = tested on: MDA-MB-231 breast
RXF 393 renal = tested on: RXF 393 renal
SF-268 CNS = tested on: SF-268 CNS
SF-295 CNS = tested on: SF-295 CNS
SF-539 CNS = tested on: SF-539 CNS
UACC-257 melanoma = tested on: UACC-257 melanoma
M14 melanoma = tested on: M14 melanoma

Row | SMILES | growth (NCI-H23 lung) | growth (NCI-H226 lung) | growth (NCI-H460 lung) | growth (HOP-92 NSCLC) | growth (NCI-H522 lung) | growth (A549/ATCC NSCLC) | growth (786-0 renal) | growth (COLO 205 colon) | growth (DU-145 prostate) | growth (K-562 leukemia) [%] | growth (MALME-3M melanoma) | growth (MDA-MB-231 breast) | growth (RXF 393 renal) | growth (SF-268 CNS) [%] | growth (SF-295 CNS) | growth (SF-539 CNS) | growth (UACC-257 melanoma) | growth (M14 melanoma)
1 | COc1ccc(-c2cc(-c3ccc(Cl)cc3)nc(SCCCCCCC(=O)NO)n2)cc1OC | 42.7% | 69.3% | 19.7% | 40.6% | 45.4% | 58.5% | 51.3% | 66.4% | 82.4% | 36.1 | 42.5% | 70.8% | 57.5% | 91.9 | 77.1% | 58.4% | 72.1% | 44.4%
2 | C=CCn1c(SCC(=O)Nc2ccc(C(=O)/C=C/c3cc(OC)c(OC)c(OC)c3)cc2)nnc1-c1cc(-c2ccc(Cl)cc2)nc2ccccc12 | 88.7% | 89.1% | 93.1% | 83% | 83.1% | 96.7% | 74.2% | 115% | 95.3% | 75.9 | 97.8% | 75% | 59.4% | 90.9 | 98% | 84.3% | 102% | 95.5%
3 | N#Cc1c(-c2ccc(Cl)cc2)n(O)c2ccccc12 | -13.5% (active) | 75.7% | 9.12% (active) | -8.45% (active) | 10.7% | 26.9% | 8.19% (active) | 115% | 25.4% | 11.6 | 6.37% (active) | 30.5% | 9.91% (active) | 32.5 | 42.1% | -10.1% (active) | 47.4% | 13.5%
4 | C[n+]1c2ccccc2nc2ccccc21 | -9.78% (active) | 42.2% | 17.3% | -10.7% (active) | -39.4% (active) | 24.1% | 10.9% | -25.3% (active) | -59.4% (active) | 25.5 |  | -2.35% (active) | 24.3% | 20.7 | 23.4% | 29.1% |  | -55.7% (active)
5 | C=CCSC(CC)(CC)C(=O)NC | 99.4% | 97.8% | 103% | 106% | 86.5% | 94.9% | 104% | 120% | 120% | 98.3 | 115% | 114% | 107% | 112 | 105% | 103% | 92.1% | 103%
6 | COc1cc2c3c(n(C4CCN(C)CC4)c(=O)c2cc1OC)-c1cc2c(cc1C3=O)OCO2 | 52.4% | 60.8% | 19.8% |  | 8.85% (active) | 55% | 55.4% | 59.5% | 78.4% | 81.2 | 89.5% | 43.6% | 68.2% | 50.5 | 46.7% | -55.5% (active) |  | 60.9%
7 | CN1CCN(C2=Nc3ccccc3Oc3ccc(Cl)cc32)CC1 | 105% | 111% | 105% | 80.4% |  | 94.8% | 87.4% | 96.9% | 108% |  | 91.7% | 76% | 108% | 109 | 94.8% | 111% | 96.5% | 103%
8 | Clc1ccc2c(c1)C(N1CCNCC1)=Nc1ccccc1O2 | 64.4% | 83.3% | 68.1% | 7.39% (active) |  |  | 56.1% | -65.9% (active) | 68.4% |  | 2.69% (active) | 19.4% | 27.2% | 52.9 | 58% | 73.4% | -18.3% (active) | 15.7%
9 | C[N+]1(CCCCC[N+]2(C)CCCC2)CCCC1 | 105% | 83.8% | 94.7% | 74.6% |  | 76.2% | 118% | 122% | 93.2% |  | 90% | 89.5% | 122% | 97.1 | 123% | 93.7% | 102% | 98.5%
10 | CCN1CC(CCN2CCOCC2)C(C(c2ccccc2)c2ccccc2)C1=O (centres undefined) | 105% | 97.3% | 108% | 98.9% |  | 101% | 114% | 110% | 118% |  | 120% | 87.6% | 107% | 112 | 89.9% | 111% | 105% | 
11 | CCCCc1oc2ccccc2c1C(=O)c1cc(I)c(OCCN(CC)CC)c(I)c1 | -38.9% (active) | -36% (active) | -76.7% (active) | -68.7% (active) |  | 9.9% (active) | -90.5% (active) | -79.8% (active) | 34.1% |  | -72.6% (active) | -79.8% (active) | -70.3% (active) | 30.8 | -66.7% (active) | -19% (active) | -61% (active) | -75.3% (active)
12 | C=C(NC(=O)C(=C)NC(=O)c1csc(C2=NC3c4csc(n4)C4NC(=O)c5csc(n5)C(C(C)(O)C(C)O)NC(=O)C5CSC(=N5)C(=CC)NC(=O)C(C(C)O)NC(=O)c5csc(n5)C3(CC2)NC(=O)C(C)NC(=O)C(=C)NC(=O)C(C)NC(=O)C(C(C)CC)NC2C=Cc3c(C(C)O)cc(nc3C2O)C(=O)OC4C)n1)C(N)=O (centres undefined) | 43.2% | -59.6% (active) | 66.2% | 16.2% |  | 72.2% | 8.49% (active) |  | 65.5% |  | 26.9% | 9.76% (active) | -41.3% (active) | 27.1 |  | 1.63% (active) | 26.4% | 
13 | O=C(O)c1ccc(-n2cc(CNc3ccc(Oc4ccccc4)cc3)c(-c3ccccc3)n2)cc1 | 81.1% | 99.3% | 90.2% | 89% | 84.4% |  | 90.6% | 101% | 99.8% | 78.3 | 88.6% | 92% | 86.9% | 90.2 | 72.1% | 90.6% |  | 
14 | CCc1c2c(nc3ccc(OC(=O)N4CCC(N5CCCCC5)CC4)cc13)-c1cc3c(c(=O)n1C2)COC(=O)[C@]3(O)CC | 5.19% (active) | 7.44% (active) | 5.87% (active) | 72.3% |  | 39.6% | -47.7% (active) | 58.1% | -5.72% (active) |  | 36.2% | 102% | 37.7% | 12.5 | -24.5% (active) | -22.1% (active) | 57.6% | 2.35% (active)
15 | C[C@]12CCC3c4ccc(O)cc4C[C@@H](CCCCCCCCCS(=O)CCCC(F)(F)C(F)(F)F)C3C1CC[C@@H]2O (some centres undefined) | 84.8% | 94.2% | 67.7% | 78% |  | 67.9% | 96.1% | 93.7% | 103% |  | 103% | 79.5% | 87.5% | 97.1 | 42.8% | 86.4% | 91.5% | 100%
16 | CC(=O)[C@@]12O[C@](C)(c3ccccc3)O[C@@H]1CC1C3CCC4=CC(=O)CC[C@]4(C)C3CC[C@@]12C (some centres undefined) | 54.4% | 78.5% | 68.4% | 76.2% |  | 70.7% | 67.9% | 81.7% | 97.1% |  | 85.2% | 94.4% | 88.9% | 77.4 | 44.4% | 91.6% | 73.2% | 87%
17 | CN1CCN(c2cc3c(cc2F)c(=O)c(C(=O)O)cn3-c2ccc(F)cc2)CC1 | 95.8% | 100% | 98.5% | 118% |  | 102% | 97.6% | 107% | 118% |  | 96.3% | 109% | 116% | 93.2 | 99.8% | 99.7% | 105% | 93%
18 | Nc1cc(-c2ccncc2)c[nH]c1=O | 102% | 103% | 110% | 90.9% |  | 106% | 103% | 113% | 110% |  | 123% | 115% | 125% | 103 |  | 104% | 111% | 107%
